# Article PMC10726135, “HNF4α isoforms regulate the circadian balance between carbohydrate and lipid metabolism in the liver”
# Over roughly 18,000 sequences, “log2 normalized intensity” has its median near 0.39; the highest 2% begin near 6.6. This excerpt belongs to a sample that is enriched for the highest values.
# Molecular target: T1, HNF4alpha2 (COS-7 nuclear extract) (Homo sapiens, UniProt P41235 1-474)
# T1 sequence: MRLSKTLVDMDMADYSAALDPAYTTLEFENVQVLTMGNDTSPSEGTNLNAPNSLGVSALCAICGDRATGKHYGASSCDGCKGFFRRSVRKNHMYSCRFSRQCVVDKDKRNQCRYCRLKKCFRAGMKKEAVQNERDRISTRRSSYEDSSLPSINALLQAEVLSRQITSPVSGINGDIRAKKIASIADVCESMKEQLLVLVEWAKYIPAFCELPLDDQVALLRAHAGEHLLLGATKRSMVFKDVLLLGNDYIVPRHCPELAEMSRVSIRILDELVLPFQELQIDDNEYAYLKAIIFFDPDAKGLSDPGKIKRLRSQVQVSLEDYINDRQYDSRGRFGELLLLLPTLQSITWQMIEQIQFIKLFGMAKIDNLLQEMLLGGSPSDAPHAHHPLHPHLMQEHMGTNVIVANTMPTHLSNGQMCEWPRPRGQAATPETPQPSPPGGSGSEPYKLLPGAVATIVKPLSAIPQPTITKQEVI
# Assay: protein-binding microarray; COS-7 nuclear extract on double-stranded Agilent 4x180k PBM; binding buffer, salt, pH and temperature not given in the material; high values mean tight binding
# Conditions: chain copies: 2; label: 3' end of strand 1 on the slide; dsDNA, one strand shown
# Method in brief: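 A human HNF4α isoform was expressed in COS-7 cells by transient CaPO4 transfection, and nuclear extracts were prepared. These were applied to a custom Agilent SurePrint G3 4x180k array carrying ~44,000 test sequences in quadruplicate as double-stranded ~60-nt oligonucleotides, and an Agilent G2565CA scanner imaged bound HNF4α at 2-µm resolution. The background-corrected, normalized gProcessedSignal from Agilent software was used as the binding signal.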
row,Sequence,binding signal
1,TGCTTCTTGGCCTCTTTGTTTACACTGTGAGCCTAGGGAGATTAGAGTATCGGTCGA,1.53 log2 normalized intensity
2,GCAGATGTGTCTTTATAACAGACTGTAGGCGCCTAGGGAGATTAGAGTATCGGTCGA,0.596 log2 normalized intensity
3,AAAGGCGTTTGCTCCCATCCCCCCAAAGGCGCCTAGGGAGATTAGAGTATCGGTCGA,4.99 log2 normalized intensity
4,AGCCTACCCACCCACACCTCCCCTTTGTTTGCCTAGGGAGATTAGAGTATCGGTCGA,3.59 log2 normalized intensity
5,ATGTGGGGCGTGTGTTAGACTTTGGACCTGGCCTAGGGAGATTAGAGTATCGGTCGA,8.86 log2 normalized intensity
6,CTTACTCTCTCCCTCCTCCTTTTTTTCCCCGCCTAGGGAGATTAGAGTATCGGTCGA,2.98 log2 normalized intensity
7,CTATCTGCCTGCAGGAGAGAGCAAAGTCCAGCCTAGGGAGATTAGAGTATCGGTCGA,7.16 log2 normalized intensity
8,TGGTGCCCTCTGAGTGTTTGACCTTTCACCGCCTAGGGAGATTAGAGTATCGGTCGA,7.66 log2 normalized intensity
9,TTACCGGTGTGACTTTGGTTGGATTTCTTGGCCTAGGGAGATTAGAGTATCGGTCGA,1.54 log2 normalized intensity
10,TAGGCCACCTGTGTCAACATGGACTTTGTTGCCTAGGGAGATTAGAGTATCGGTCGA,5.86 log2 normalized intensity
11,TCAGATGAGACTTTGGACTTTTGAACTAAGGCCTAGGGAGATTAGAGTATCGGTCGA,6.42 log2 normalized intensity
12,CCATACCTCTTGCGTGTTATCTATGGAACAGCCTAGGGAGATTAGAGTATCGGTCGA,1.5 log2 normalized intensity
13,TTGACCTTTGGCCAAGGGCAGTGTTTGCCCGCCTAGGGAGATTAGAGTATCGGTCGA,5.35 log2 normalized intensity
14,CCCTCTGAGTGTTTGACCTTTCACCCAGAAGCCTAGGGAGATTAGAGTATCGGTCGA,6.42 log2 normalized intensity
15,CTTGGGGGAGGAGGGCAACCTTTGAACTGGGCCTAGGGAGATTAGAGTATCGGTCGA,5.3 log2 normalized intensity
16,GCATGGCTCAGTCCAAGTCCAAAGGTCTGAGCCTAGGGAGATTAGAGTATCGGTCGA,5.39 log2 normalized intensity
17,CCCTCCCCTCCCCCCACTCAAAATAGGAGTGCCTAGGGAGATTAGAGTATCGGTCGA,4.52 log2 normalized intensity
18,ATTCATTCCCTAAGATTCTGGTCAAAGGTCGCCTAGGGAGATTAGAGTATCGGTCGA,7.3 log2 normalized intensity
19,CCTTTTATTTTCTTATCTGCCTAGGCATTTGCCTAGGGAGATTAGAGTATCGGTCGA,1.33 log2 normalized intensity
20,CTTATCTACTTTAAGATTTGACCCTTGGCCGCCTAGGGAGATTAGAGTATCGGTCGA,7.08 log2 normalized intensity
21,GCAGTTTAGAGAAAGGGTCAAAGGTTAAGCGCCTAGGGAGATTAGAGTATCGGTCGA,8.4 log2 normalized intensity
22,TCAGTTTCATTGCACTTTGCCCTCTCTTCAGCCTAGGGAGATTAGAGTATCGGTCGA,6.57 log2 normalized intensity

row,Sequence,binding signal
1,TTATCATGTGGTATTAACATGTAAATATGAGCCTAGGGAGATTAGAGTATCGGTCGA,1.69 log2 normalized intensity
2,CCTAAATCTAAGCTGGACTTTGAACTTCATGCCTAGGGAGATTAGAGTATCGGTCGA,8.99 log2 normalized intensity
3,GTTTAACTGACCCAGGGAGAAAGGTCAGGGGCCTAGGGAGATTAGAGTATCGGTCGA,2.86 log2 normalized intensity
4,ATTGGCCCTTTGACCTTTAATCAAGGGCTGGCCTAGGGAGATTAGAGTATCGGTCGA,5.08 log2 normalized intensity
5,TTGAACACCACAAGTTTGAACTGCACAGGCGCCTAGGGAGATTAGAGTATCGGTCGA,-0.333 log2 normalized intensity
6,GGGGCCCCATCGACCTTTGCTCCCGACTCTGCCTAGGGAGATTAGAGTATCGGTCGA,8.11 log2 normalized intensity
7,GAATGACTTTGGGGAAATGACCTTTGTCCAGCCTAGGGAGATTAGAGTATCGGTCGA,8.8 log2 normalized intensity
8,AAAGTCCATATTCTTTGTTTGGATGCCAAAGCCTAGGGAGATTAGAGTATCGGTCGA,1.58 log2 normalized intensity
9,TATGTGATCAGATGTGGACAATCATTGTGCGCCTAGGGAGATTAGAGTATCGGTCGA,1.53 log2 normalized intensity
10,AGCACCTGAAGAATTTGGACTTTGCACTAAGCCTAGGGAGATTAGAGTATCGGTCGA,8.43 log2 normalized intensity
11,TTCCCTCATGATTTAGTAAGTTCAAGAAGAGCCTAGGGAGATTAGAGTATCGGTCGA,0.956 log2 normalized intensity
12,GTTAGGAAACACTCTGTTTGTAAAGTCTACGCCTAGGGAGATTAGAGTATCGGTCGA,0.577 log2 normalized intensity
13,CAGTTTGGACTTTGATCCTGATGACTGCAGGCCTAGGGAGATTAGAGTATCGGTCGA,7.49 log2 normalized intensity
14,CAGCAATCACCTACCCCCAGATTCTCTGTTGCCTAGGGAGATTAGAGTATCGGTCGA,2.35 log2 normalized intensity
15,GAGATGAGGCTCAGACCTGACCTTTGGATTGCCTAGGGAGATTAGAGTATCGGTCGA,7.99 log2 normalized intensity
16,TGGGTGGGGGAAGTGTGGTCAAGGGTCAGTGCCTAGGGAGATTAGAGTATCGGTCGA,4 log2 normalized intensity
17,GCAGAATCAAAGGTCAAAATATCTGATCGAGCCTAGGGAGATTAGAGTATCGGTCGA,3.32 log2 normalized intensity
18,GGGGCAGAGTGAGCAGCACTTTTGGAGTTTGCCTAGGGAGATTAGAGTATCGGTCGA,1.51 log2 normalized intensity
19,TTGAAGTGACTAAATGAGAAGAAATGATGGGCCTAGGGAGATTAGAGTATCGGTCGA,1.69 log2 normalized intensity
20,AGGCCTGGAACCTGTCTGACAGGATGAATTGCCTAGGGAGATTAGAGTATCGGTCGA,-0.627 log2 normalized intensity
21,AGCAGTCCCTTCCCCCCTCCTCATTGAGAGGCCTAGGGAGATTAGAGTATCGGTCGA,4.37 log2 normalized intensity
22,GGTGAAATAGCTGAACTATTTAAGGCCTTTGCCTAGGGAGATTAGAGTATCGGTCGA,0.822 log2 normalized intensity

row,Sequence,binding signal
1,CAACTTTCTCCTCCAGGACCTTGCCCTTTAGCCTAGGGAGATTAGAGTATCGGTCGA,4.23 log2 normalized intensity
2,TCTACCTGACCTCCCAAAATTCTTCACATAGCCTAGGGAGATTAGAGTATCGGTCGA,-0.0778 log2 normalized intensity
3,CCCTTGGAATGTGACCTTAGACCCCTGAATGCCTAGGGAGATTAGAGTATCGGTCGA,5.74 log2 normalized intensity
4,TACCATGGGAGACCTCAGGGGTCATCAGATGCCTAGGGAGATTAGAGTATCGGTCGA,2.49 log2 normalized intensity
5,TAAAACCATGCAAATTGCTGACTTTCTGTGGCCTAGGGAGATTAGAGTATCGGTCGA,-0.773 log2 normalized intensity
6,CCTCCAGGGAGGGGAGAGGGGGTTAAAGGTGCCTAGGGAGATTAGAGTATCGGTCGA,1.22 log2 normalized intensity
7,GAGTTCTTCAAGTCAGTCAAAATGAATAGTGCCTAGGGAGATTAGAGTATCGGTCGA,1.32 log2 normalized intensity
8,TAAGACTAACCTTTGACCATCCACGGATGCGCCTAGGGAGATTAGAGTATCGGTCGA,4.62 log2 normalized intensity
9,ACTTTGGACTTGGGACTTTCGAGTTAATGCGCCTAGGGAGATTAGAGTATCGGTCGA,4.12 log2 normalized intensity
10,AGCTCGCTCAGCTGGTTGCCCCTTTGACCCGCCTAGGGAGATTAGAGTATCGGTCGA,7.89 log2 normalized intensity
11,GGTGAGATAAGAAGACTCCAGGGGACTGCCGCCTAGGGAGATTAGAGTATCGGTCGA,-0.872 log2 normalized intensity
12,CCGCAGTGGGAGAGCAAGGGTCAAGGGTCAGCCTAGGGAGATTAGAGTATCGGTCGA,6.65 log2 normalized intensity
13,TCACACACACACACACACACACCCCACACAGCCTAGGGAGATTAGAGTATCGGTCGA,1.75 log2 normalized intensity
14,TCAGGCACAGCTCGACCTTTGACCTTCGGCGCCTAGGGAGATTAGAGTATCGGTCGA,10.2 log2 normalized intensity
15,ACAAATGAGGGGACAAAGTTCGTGGAAAGTGCCTAGGGAGATTAGAGTATCGGTCGA,2.91 log2 normalized intensity
16,TTCGGTGCTGACCTTTGTTCACATTTGTGCGCCTAGGGAGATTAGAGTATCGGTCGA,5.06 log2 normalized intensity
17,AGTCCAAAGGTCAGCCGGGGAAGGTGCAGGGCCTAGGGAGATTAGAGTATCGGTCGA,5 log2 normalized intensity
18,GGCGGCTAGTGTACAGGTGACCTTTGGAATGCCTAGGGAGATTAGAGTATCGGTCGA,8.95 log2 normalized intensity
19,AGGCTGTCAGAGTGCTGCATGCAAAAAGGCGCCTAGGGAGATTAGAGTATCGGTCGA,-0.743 log2 normalized intensity
20,AATGTTTGTAGGGACTTTGACCCCTAAAACGCCTAGGGAGATTAGAGTATCGGTCGA,8.73 log2 normalized intensity
